# Screening data (PubChem BioAssay)
# Most compounds without a hit are left out; they make up all but 3.6% or so of the library.
# Autofluor counter = counter-screen for toxin protease inhibitors: compound fluorescence | compound autofluorescence counterscreen, microsphere flow cytometry; hits give high values | fluorescence intensity (no concentration beside the values) | 360,000 tested, 3.1% active; in the data active means fluorescence intensity above about 16000; inconclusive means no clear call, values can overlap the other calls
# BJeLR lethal = MLPCN primary cell-based screen for lethality selective to Ras in HRASV12 cells | AID 1554, 2009 | 300,000 tested, 0.17% active | BJeLR (HRASV12) viability, CellTiter-Glo ATP luminescence, 48 h | inhibition, % (no concentration beside the values); in the data active means inhibition above about 50%; inconclusive means no clear call, values can overlap the other calls
# Anthrax LF prot = Bacillus anthracis LF protease inhibitors, primary screen, biochemical, multiplex microsphere, MLPCN library; multiplex microsphere protease cleavage assay; Lethal factor (Bacillus anthracis), P15917; inhibition, % at 10 µM; 360,000 tested, 0.12% active; in the data active means inhibition above about 30%; inconclusive means no clear call, values can overlap the other calls; further: plate controls were buffer without enzyme for full effect and enzyme alone for no effect
# BoNT-A LC inh2 = BoNT/A light chain protease inhibitors, primary screen, biochemical, flow cytometry, MLPCN library. Botulinum neurotoxin type A light chain protease (Clostridium botulinum A str. ATCC 3502). multiplex microsphere protease substrate cleavage. inhibition, % at 10 µM. 360,000 tested, 0.17% active. AID 588499, 2011; in the data active means inhibition above about 30%; inconclusive means no clear call, values can overlap the other calls; further: plate controls were buffer without enzyme for full effect and enzyme alone for no effect
# 3CLpro inhibitor = SARS-CoV 3CLpro protease inhibitors, primary screen, biochemical, quenched FRET; recombinant SARS-CoV 3CLpro, quenched FRET peptide cleavage; inhibition, % at 6 µM; 290,000 tested, 0.14% active; in the data active means inhibition above about 12%
# BoNT-F LC inh = BoNT/F light chain protease inhibitors, primary screen, biochemical, flow cytometry, MLPCN library. Botulinum neurotoxin type F light chain protease (Clostridium botulinum). Multiplex microsphere protease cleavage assay. inhibition, % at 10 µM. 360,000 tested, 0.22% active. AID 588497, 2011; in the data active means inhibition above about 35%, passing the limit was not always enough; inconclusive means no clear call, values can overlap the other calls; further: plate controls were buffer without enzyme for full effect and enzyme alone for no effect
# BoNT-A LC CP1 = BoNT/A light chain protease inhibitors, confirmation, biochemical, flow cytometry, cherry pick 1; AID 602139, 2011; shares compounds with BoNT-F LC inh; inhibition, % at 10 µM; multiplex microsphere protease assay; 720 tested, 3% active; in the data active means inhibition above about 32%
# BoNT-F LC CP1 = BoNT/F light chain protease inhibitors, confirmation, biochemical, flow cytometry, cherry pick 1; shares compounds with BoNT-F LC inh; multiplex microsphere protease cleavage assay; inhibition, % at 10 µM; 720 tested, under 10 active; AID 602140, 2011
# LF protease CP1 = Bacillus anthracis LF protease inhibitors, confirmation, biochemical, multiplex microsphere, cherry pick 1; shares compounds with BoNT-F LC inh; 720 tested, under 10 active; AID 602142, 2011; inhibition, % at 10 µM; multiplex microsphere protease cleavage assay
# Active calls of the source: *; i = inactive; u = inconclusive; x = no result given. Unless noted, how the calls were made is not given here.
SMILES,Autofluor counter,BJeLR lethal,Anthrax LF prot,BoNT-A LC inh2,3CLpro inhibitor,BoNT-F LC inh,BoNT-A LC CP1,BoNT-F LC CP1,LF protease CP1
CN(C)S(=O)(=O)c1ccc(S(=O)(=O)Nc2ccc3c(c2)oc2ccccc23)cc1,4212,6,-3,0,11,9,x,x,x
CC(=O)c1sc(NC(=O)c2ccc(C(C)(C)C)cc2)nc1C,4877,9,-10,0,5,-1,x,x,x
C=CCn1c(CNC(=O)c2ccco2)nnc1SCC(=O)Nc1cccc(F)c1,4602,2,-7,-1,0,-6,x,x,x
CCCCOc1ccc(C(=O)CCN2CCOCC2)cc1,4576,9,-4,1,-4,6,2,0,-1
CCC(=O)N(Cc1ccco1)c1nc(-c2ccc(OC)cc2)cs1,3119,-6,-1,0,5,4,x,x,x
O=c1c2c3c(sc2n(CCN2CCOCC2)c(=O)n1Cc1ccco1)CCCCC3,u,-6,u,-4,-1,0,x,x,x
Cc1ccc(-n2c(SCC(=O)Nc3ccc(Cl)cc3)nc(O)cc2=O)cc1,4902,-1,-2,-4,6,1,x,x,x
COC(=O)c1cc2c(C)c(C)c3ccccn3c-2c1C(=O)OC,3468,5,-2,1,0,0,x,x,x
Cc1cc(-c2c(C(=O)N3CCOCC3)c(C)nn2-c2ccccc2)no1,3397,-9,34*,2,-5,u,-6,-14,-1
O=C(Nc1ccccc1)c1ccc(S(=O)(=O)Nc2cccc(O)c2)cc1,5682,9,-1,0,0,-2,0,-7,-4
CC(=O)c1ccc(-c2ccc(C(=O)NC3CC(C)(C)NC(C)(C)C3)o2)cc1,u,-4,-1,2,x,36*,1,-9,2
CN(CC(=O)Nc1nc2ccccc2s1)S(=O)(=O)c1ccc(Cl)cc1,6300,-2,-1,-1,7,-8,x,x,x
O=C(O)CS(=O)(=O)CC(=O)NCc1cccc(C(F)(F)F)c1,2638,1,2,4,-7,50*,0,-6,-2
Cc1ccc(-c2csc3nc4c5ccccc5c(NCCCN(C)C)nn4c(=O)c23)cc1,5593,7,13,36*,-5,-2,11,-12,4
O=C(Nc1ccc(Oc2cccnc2)cc1)c1ccc([N+](=O)[O-])cc1,2603,5,-2,0,1,-2,x,x,x
CCC(C)(C)n1nnnc1C(c1cc2cc(C)ccc2[nH]c1=O)N1CCCC1 (stereo not given),21937*,-18,-9,u,-2,6,-1,1,-2
Cc1nc2nc(CSc3ccc(Cl)cc3)cc(=O)n2[nH]1,11830,-1,-4,-1,-1,79*,-1,4,0
COc1ccc(C)cc1N(CC(=O)N1CCOCC1)S(C)(=O)=O,4074,-3,14,-3,2,36*,0,0,-5
c1csc(-c2nc3nc4ccccc4nc3n2Cc2ccc3c(c2)OCO3)c1,2888,x,34*,51*,9,25,8,-8,4
CCOC(=O)c1ccc(NC(=O)CC2SC3=NCCN3C2=O)cc1 (stereo not given),5738,2,-14,0,2,-1,x,x,x
CCCC(C(=O)NC(C)(C)CC)N(CC1CCCO1)C(=O)CNS(=O)(=O)c1ccc(F)cc1 (stereo not given),2952,4,30*,1,3,2,0,-4,4
Cn1cnc([N+](=O)[O-])c1Sc1nc2ccccc2[nH]1,4159,8,34*,-1,-4,4,0,-3,0
Oc1ccccc1N=N/C(=N/Nc1ccccc1O)c1ccccc1,4230,-1,1,0,x,-9,x,x,x
CCOC(=O)c1cc(OC(=O)c2ccccc2Br)n(-c2ccccc2)n1,10633,-11,-2,0,1,-6,x,x,x
O=C(c1ccccc1)N1CCCC(C(=O)N2CCN(c3ccccc3)CC2)C1 (stereo not given),3990,-5,34*,-7,-1,u,0,-3,-3
SMILES,Autofluor counter,BJeLR lethal,Anthrax LF prot,BoNT-A LC inh2,3CLpro inhibitor,BoNT-F LC inh,BoNT-A LC CP1,BoNT-F LC CP1,LF protease CP1
O=C(NC1CCCc2ccccc21)C1CCCC1 (stereo not given),4522,-17,33*,-8,-1,u,0,-2,-4
COc1ccccc1CN1CCSCC1,10448,-1,14,12,7,71*,-2,-13,-4
Nc1ccccc1NC1CCCCC1,2264,x,15,74*,-1,-30,17,-16,15
Cc1cc(C(=O)O)sc1C,7884,0,3,6,1,36*,-1,-3,-4
CCOC(=O)CCCCC(=O)c1[nH]c(=O)[nH]c1CSc1nc(C)cc(C)n1,4042,4,5,1,-1,10,1,-2,-2
COc1ccc(NC(=O)C2CC(c3ccc(OC)c(OC)c3)=NO2)cc1OC (stereo not given),10820,-3,-8,1,6,-22,x,x,x
COc1cc(CNCc2ccc(Br)cc2)cc(OC)c1,3041,0,-5,-1,3,-24,x,x,x
CNc1nc(SCC(=O)Nc2ccccc2)nc(N2CCOCC2)n1,5263,6,2,-1,-2,8,x,x,x
C=CCN1C(=O)C2(C(C#N)=C(N)Oc3n[nH]c(CCC)c32)c2ccccc21 (stereo not given),3590,-1,-3,-1,-5,-12,x,x,x
COC(CNC(=O)c1ccc2nc(-c3cccs3)c(-c3cccs3)nc2c1)OC,8849,5,25,44*,3,26,21,2,8
CCN(Cc1ccccc1)C(c1cc2ccc(C)cc2[nH]c1=O)c1nnnn1CCOC (stereo not given),u,-4,u,u,1,i,3,-10,3
Oc1ccc(-c2nc3ccccn3c2NCc2ccc3c(c2)OCO3)cc1,2416,x,-3,0,-2,-1,x,x,x
